Among all 310,000 compounds or so, about 14,000 (4.5%) showed an effect of 50% or more. The effect is printed as a negative number. What follows is part of a selection rich in strong results, with near analogues and random picks from the rest.
Biological target: human ether-à-go-go-related gene (hERG) potassium channel (human, UniProt Q12809)
Experiment: primary screen, population patch clamp on CHO cells stably expressing hERG; higher = less effect of the substance
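Further: peak tail current of the secondary pulse compared with the same well before compound.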

human ether-à-go-go-related gene (hERG) potassium channel, sequence (Q12809 whole entry, looked up): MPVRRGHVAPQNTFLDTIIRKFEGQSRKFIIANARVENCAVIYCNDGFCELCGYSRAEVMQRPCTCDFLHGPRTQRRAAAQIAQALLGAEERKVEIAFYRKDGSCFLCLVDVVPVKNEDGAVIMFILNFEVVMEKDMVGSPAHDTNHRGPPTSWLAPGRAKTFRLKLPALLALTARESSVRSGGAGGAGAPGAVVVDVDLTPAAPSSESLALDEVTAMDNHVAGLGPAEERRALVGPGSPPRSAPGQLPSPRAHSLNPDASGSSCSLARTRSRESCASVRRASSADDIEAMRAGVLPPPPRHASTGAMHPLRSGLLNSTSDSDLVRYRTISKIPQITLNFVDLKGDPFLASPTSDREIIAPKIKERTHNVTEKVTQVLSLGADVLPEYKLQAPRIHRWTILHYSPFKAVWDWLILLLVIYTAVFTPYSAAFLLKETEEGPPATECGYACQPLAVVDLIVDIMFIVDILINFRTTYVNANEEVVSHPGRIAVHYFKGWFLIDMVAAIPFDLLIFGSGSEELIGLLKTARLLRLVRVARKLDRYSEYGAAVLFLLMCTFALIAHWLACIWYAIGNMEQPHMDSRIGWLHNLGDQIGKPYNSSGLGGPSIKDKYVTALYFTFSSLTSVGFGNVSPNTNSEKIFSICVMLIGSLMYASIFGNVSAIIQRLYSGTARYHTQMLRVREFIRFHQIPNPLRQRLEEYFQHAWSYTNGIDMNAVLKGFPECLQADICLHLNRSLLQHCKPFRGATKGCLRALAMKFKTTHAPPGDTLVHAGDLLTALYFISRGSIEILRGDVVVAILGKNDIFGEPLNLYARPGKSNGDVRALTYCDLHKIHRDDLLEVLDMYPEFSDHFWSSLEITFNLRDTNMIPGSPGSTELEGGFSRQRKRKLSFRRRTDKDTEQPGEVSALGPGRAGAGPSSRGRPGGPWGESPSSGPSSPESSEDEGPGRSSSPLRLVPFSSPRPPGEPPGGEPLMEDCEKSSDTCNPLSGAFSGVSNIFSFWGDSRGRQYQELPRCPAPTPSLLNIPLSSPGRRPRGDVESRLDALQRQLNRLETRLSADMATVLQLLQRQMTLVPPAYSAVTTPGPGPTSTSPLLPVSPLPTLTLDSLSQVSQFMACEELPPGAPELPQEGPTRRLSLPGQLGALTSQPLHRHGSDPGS

| SMILES | hERG current change (%, negative = inhibition) at 10uM [%] |
| --- | --- |
| CCc1ccc(-c2csc3[n+]2CCN3C(C)=O)cc1.[Br-] | -29.1 |
| O=C(Nc1c(C(=O)N2CCN(c3ccccn3)CC2)oc2ccccc12)c1cccc([N+](=O)[O-])c1 | -48.8 |
| O=C(NCCc1c[nH]c2ccccc12)/C(=C\c1cccnc1)NC(=O)c1ccccc1Br | -65.1 |
| CCOC(=O)N1CCN(Cc2cn[nH]c2-c2cccc3ccccc23)CC1 | -4.57 |
| O=S(=O)(NCC(c1cccnc1)N1CCc2ccccc2C1)c1ccccc1 (stereo not shown) | 10.3 |
| CC(=O)N1CCN(Cc2nc3cc(NC(=O)COc4cccc(C)c4)ccc3n2C)CC1.Cl | -15.3 |
| CC1CCN(C(=O)COc2ccc3ccccc3c2Br)CC1 | 11.8 |
| CCn1cc(C(=O)NCc2ccco2)c(=O)c2cc(S(=O)(=O)N3CCC(C)CC3)ccc21 | -36.5 |
| CCn1c2ccc(F)cc2c2nnc(SCCN3CCOCC3)nc21 | -41.2 |
| CCC(C)(C)NC(=O)C(c1ccc(OC)cc1)N(C(=O)CCC(=O)Nc1cc(C)on1)c1ccc(OC)cc1OC (stereo not shown) | -7.89 |
| CCOC(=O)C1CCCN(CC(O)COC(c2ccccc2)c2ccccc2)C1 (stereo not shown) | -79.7 |
| Cc1ccc(NC(=O)CSc2nnc(-c3cnccn3)n2C)cc1C | -5.78 |
| N=c1c(C(=O)NCc2ccc(F)cc2)cc2c(=O)n3ccccc3nc2n1Cc1cccnc1 | -76.2 |
| COc1ccc(N2CCN(C(c3ccc4ncccc4c3)c3nnnn3C(C)C)CC2)cc1 (stereo not shown) | -51.7 |
| CC(C)CCNC(=O)CN(Cc1ccccc1)C(=O)CCC(=O)Nc1ccccn1 | -19.7 |
| O=C1NC(=O)N(c2ccccc2F)C(=O)/C1=C/c1ccc(Sc2nc3ccccc3[nH]2)o1 | -4.03 |
| Cc1cc(=O)n2[nH]c(C(F)(F)F)c(-c3ccccc3)c2n1 | 3.6 |
| Nc1ccc(C(=O)Oc2ccc([N+](=O)[O-])cc2)cc1 | 10.9 |
| COC(=O)c1cc(NC(=O)CN(c2ccc3c(c2)OCO3)S(C)(=O)=O)ccc1Cl | -8.58 |
| COc1ccc(OCC(=O)N2CCC(n3nccc3NC(=O)C3CC3)CC2)cc1 | 1.44 |
| COc1ccc(CC(=O)NCc2nnc(SCC(=O)Nc3nccs3)n2C)cc1 | 17.3 |
| COc1cccc(CNC(=O)CCC2CCCN(c3cc(C)nc(N4CCCC4)n3)C2)c1 (stereo not shown) | -75 |

| SMILES | hERG current change (%, negative = inhibition) at 10uM [%] |
| --- | --- |
| C/C(NC(=O)c1ccccc1F)=C1\C(=O)C[C@@H]2[C@H]1C2(C)C | -14.4 |
| O=C(CCSCc1cccc(Cl)c1)NCCc1ccc(Cl)cc1 | 4.09 |
| CCOc1ccc(N2C(=O)CC(N3CCN(c4ccccc4F)CC3)C2=O)cc1 (stereo not shown) | 6.59 |
| CN(CCc1ccccn1)C1CC(=O)N(c2ccc(Cl)cc2)C1=O (stereo not shown) | 6.39 |
| CCOc1cc(N2CCOCC2)c(OCC)cc1NC(=O)COC(=O)c1cc2ccccc2cc1O | -11.7 |
| COc1nc(N/N=C/c2ccccc2F)nc(N2CCCCC2)n1 | -15.6 |
| Cc1cccc(C(=O)NCCN2CCOCC2)c1[N+](=O)[O-] | 4.8 |
| Cc1ccc(Nc2cc(C)nc3ccc(C)cc23)cc1 | -37.9 |
| Br.COc1ccc(C(=O)CN2CCCCC2)cc1 | 7.07 |
| O=C(NCc1ccc(F)cc1)c1cccc2c1C(=O)N(Cc1cccnc1)C2 | -61.8 |
| COc1ccc(NC(=O)C(Sc2nnc3ccccn23)c2ccccc2)cc1Cl (stereo not shown) | -1.62 |
| CCC(=O)Nc1ccccc1C(=O)OCc1ccc(C(=O)c2ccccc2)cc1 | -16.1 |
| O=C(c1cc2ccccc2cc1O)N1CCN(c2ccc([N+](=O)[O-])cc2)CC1 | -40.3 |
| NC(=S)Nc1cc2ccccc2c2ccccc12 | 6.65 |
| CCn1cc(CN(C)C(=O)/C=C/c2ccc([N+](=O)[O-])cc2)c(C)n1 | -59.4 |
| COc1ccc(Cc2nnc(SCC(=O)NCc3ccco3)o2)cc1 | 8.75 |
| CCN(CC)Cc1c(O)ccc2occ(C(=O)c3ccccc3)c12 | -72.6 |
| COC(=O)c1ccccc1NC(=O)CSc1nnc(-c2cccc(NC(C)=O)c2)n1C | -3.68 |
| Cc1cc(C)n2nc(C(=O)OCC(=O)N3C(C)CCCC3C)nc2n1 (stereo not shown) | 21.5 |
| CCOc1ccccc1Nc1cc(C)nc2ccc(C)cc12 | -70.1 |
| CN1CCN(c2ccc(S(C)(=O)=O)cc2[N+](=O)[O-])CC1 | -2.78 |
| Cc1nc(-c2ccccc2O)n(S(=O)(=O)N(C)C)n1 | -4.34 |

| SMILES | hERG current change (%, negative = inhibition) at 10uM [%] |
| --- | --- |
| Cc1cc(C(=O)NNC(=O)c2cccc([N+](=O)[O-])c2)n[nH]1 | 18.9 |
| CN(Cc1ccccc1)C1=CC(=[N+]2CCCCC2)CC(C)(C)C1.[I-] | -54.3 |
| CCCC(=O)NC(=S)N1CCN(c2ccc([N+](=O)[O-])cc2)CC1 | -20.7 |
| Oc1ccc(/C=N/N=C(c2ccccc2)c2ccccc2)c(O)c1O | 8.49 |
| CCOc1ccc2[nH]c(=O)c(CN(CCN3CCCC3)C(=S)Nc3ccccc3OC)cc2c1 | -49.7 |
| CCc1nc2c(c(=O)c3ccccc3n2C)c(=O)n1CCc1ccc(OC)cc1 | -74.9 |
| Cc1cc(Cl)ccc1C(=O)C1CCCN(C(=O)CCN2CCCO2)C1 (stereo not shown) | -1.54 |
| S=C(Nc1cccc(Cl)c1)NC1CCCCC1 | 7.58 |
| CC(C)(C)NCCOCCOc1ccc(Cl)cc1C(C)(C)C.O=C(O)C(=O)O | 0.207 |
| C/C(=N\NC(=O)CNc1ccccc1)c1ccccc1 | -12.8 |
| Cc1ccc(S(=O)(=O)Cc2ccc(C(=O)NCCCN3CCN(C)CC3)o2)cc1 | 15.6 |
| CC1CCCC(NC(=O)COC(=O)CN2C(=O)C3CCCCC3C2=O)C1C (stereo not shown) | 10.3 |
| CC(C)(C)C(=O)N1CCN(c2nc3ccc(Br)cc3s2)CC1 | -8.45 |
| O=C(CSc1ccc(-c2nc3ccccc3[nH]2)cn1)N1CCN(C(=O)c2ccco2)CC1 | -68.4 |
| O=C(c1cc(-c2ccc(Cl)cc2Cl)on1)N1CCN(C(=O)c2ccco2)CC1 | -70.2 |
| Cn1cnnc1SCCCN1C(=O)c2cccc3cccc(c23)C1=O | -30.6 |
| Cc1cc(C)cc(Oc2c(C(F)(F)F)oc3cc(OCC(=O)O)ccc3c2=O)c1 | 4.25 |
| COc1ccccc1NC(=O)Cn1cnc2c(nc3n2CCCCC3)c1=O | -11.4 |
| Cc1ccc(N2CC(NC(=O)C(=O)c3c(C)[nH]c4ccccc34)CC2=O)cc1 (stereo not shown) | -47.8 |
| Cn1c(=O)c2c(nc(CN3CCCCC3)n2CCCc2ccccc2)n(C)c1=O | -29.1 |
